Rows were chosen to be rich in hits. Some 19% of all compounds tested hit in one or more screens of this group.
HT1080-NT tox – kills 2HG-producing HT-1080-NT fibrosarcoma cells | HT-1080-NT fibrosarcoma viability, CellTiter-Glo ATP luminescence, 48 h | Potency, µM (doses to about 46.1 µM), without a hit: top-dose activity, negative = less viability, hits mostly cytotoxic | hit rate 1.6% among 360,000 | AID 686970;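 note: NT is the 2HG producing partner of a matched IDH1 knockdown line; potency is the fitted concentration of half-maximal effect; 0% = DMSO-treated cells and -100% = media-only wells without cells; nearly all actives have a fitted effect of over 55% in size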
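Compounds were tested in concentration-response format on HT-1080-NT cells for 48 hours at 37 degrees C. Cell viability came from CellTiter-Glo luminescence; curves were classified by r2, response magnitude and activity.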
DT40 TDP1 no CPT – qHTS for Inhibitors of human tyrosyl-DNA phosphodiesterase 1 (TDP1): qHTS in cells in absence of CPT. DT40 Tdp1-/- hTDP1 cells, no CPT, ATP luminescence, 48 h. Potency, µM (doses to about 46.2 µM), inactives show top-dose activity change, negative = growth inhibition, usual class: inhibitors. hit rate 15% among 420,000; note: potency is the fitted concentration of half-maximal effect; nearly all actives have a fitted effect of over 55% in size
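Growth kinetics read by CellTiter-Glo luminescence after ≥48 hr at 37 °C. Cells: DT40 Tdp1-/- stably carrying human TDP1, 400 per well, compound exposure in the absence of CPT (DMSO vehicle).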
DT40 TDP1 CPT – growth inhibition of DT40 Tdp1-/-;hTDP1 cells with camptothecin (screen for TDP1 inhibitors). chicken DT40 Tdp1-/-;hTDP1 cells + 20 nM CPT, ATP luminescence, 48 h. Potency, µM (titrated, usually from 46.2 µM), inactives show at the highest dose activity change, negative = growth inhibition, most hits filed as inhibitors. hit rate 12% among 420,000; note: potency is the fitted concentration of half-maximal effect; nearly all actives have a fitted effect of over 55% in size
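Chicken DT40 Tdp1-/- cells complemented with human TDP1, 400 cells/well, exposed to compounds plus 20 nM camptothecin for at least 48 h at 37 C; viability read as ATP content by CellTiter-Glo luminescence.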
HT1080 IDH1KD tx – toxicity to HT-1080 IDH1 knockdown cells (counter line) | hit rate 2% among 360,000 | Potency, µM (highest dose often 46.1 µM), inactives show at the highest dose activity, negative = toxicity, hits mostly cytotoxic | HT-1080 IDH1 knockdown viability, ATP luminescence, 48 h;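 note: potency is the fitted concentration of half-maximal effect; 0% = DMSO wells and -100% = cell-free medium wells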
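IDH1KD HT-1080 cells, 750/well, RPMI + 5% FBS; compound pinned after 2 h settling; 48 h, 37 °C; CellTiter-Glo luminescence; % activity normalised to DMSO and no-cell wells; curves fitted, classed by r2 and efficacy.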
ELG1 DNA repair – inhibitors of ELG1-dependent DNA repair in HEK293T cells; HEK293T ELG1-luciferase reporter, luminescence, 16 h; DNA damage induced by 5-fluorouridine; Potency, µM (titrated, usually from 46.1 µM), for inactives: at the top dose activity change, negative = inhibition, usual class: inhibitors; hit rate 2.3% among 330,000; AID 504467; note: potency is the fitted concentration of half-maximal effect; nearly all actives have a fitted effect of over 55% in size
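Reporter activity after DNA damage by 5-fluorouridine is monitored. Compound-treated cells incubate 16 hr at 37 °C, then ONE-Glo is added for 30 min before luminescence reading.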
IL1B secr inh – inflammasome signaling inhibition, IL-1 beta readout. activity change, % at 57.5 µM. hit rate 4.7% among 360,000. THP-1 LPS/ATP IL-1B secretion, AlphaLISA, 16 h; active compounds read low; in the data active = activity change below about -50%; inconclusive = mostly about -30% to -49%
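THP-1 cells pretreated 1 hr with compounds (up to 57.5 uM final), then stimulated with LPS (250 ng/mL final) plus ATP (1.25 mM final); secreted IL-1B measured by AlphaLISA after 16 hr, decreased signal indicating inhibition.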
Starred values were filed as active, the others as inactive; [ ] = another dose, or the depositor's remark. Unless noted, calls come from the whole dose curve; as a rule, active = well fitted curve in the direction sought with a large enough effect; inconclusive = small, poorly fitted or top-dose-only effect, or another doubt; inactive = no such curve, though single readings can be large; an effect the other way counts as inactive or inconclusive. Unless noted, % is set by controls: 0 for no effect and ±100 for the full control effect.

`COc1ccc(C)cc1NC(=O)CSc1nnc(COc2ccccc2)n1Cc1ccco1` gave HT1080-NT tox -22%, DT40 TDP1 no CPT 21µM*, DT40 TDP1 CPT 16µM*, HT1080 IDH1KD tx -8%, ELG1 DNA repair 18µM* and IL1B secr inh -9.
CCCCn1nnnc1C1(C)CCC(=O)N1Cc1ccco1 (centres undefined) was read as HT1080-NT tox 13%, DT40 TDP1 no CPT -19%, DT40 TDP1 CPT -11%, HT1080 IDH1KD tx 0% and IL1B secr inh 47.
Brc1cccc2sc(N3CCCC3)nc12 was read as HT1080-NT tox -2%, DT40 TDP1 no CPT -5%, DT40 TDP1 CPT 3%, HT1080 IDH1KD tx -17%, ELG1 DNA repair inconclusive and IL1B secr inh 41.
Screening O=S(=O)(/C=C/C=C/S(=O)(=O)c1ccccc1)c1ccccc1 returned HT1080-NT tox inconclusive, DT40 TDP1 no CPT 0.046µM*, DT40 TDP1 CPT 0.026µM*, HT1080 IDH1KD tx 1.3µM* and IL1B secr inh -101*.
For CN(Cc1ccc(Cl)c(Cl)c1)C(=O)C1=CC=CN2CCS(=O)(=O)N=C12 the results were HT1080-NT tox -2%, DT40 TDP1 no CPT -23%, DT40 TDP1 CPT -22%, HT1080 IDH1KD tx -15%, ELG1 DNA repair -1% and IL1B secr inh 3.
Screening Cc1cc(C(=O)CSc2nnc(-c3cccnc3)n2-c2ccccc2F)c(C)n1CC1CCCO1 (centres undefined) returned HT1080-NT tox 1%, DT40 TDP1 no CPT 23µM*, DT40 TDP1 CPT -24%, HT1080 IDH1KD tx 3%, ELG1 DNA repair inconclusive and IL1B secr inh -7.
NC(=O)Cc1nc(-c2ccc([N+](=O)[O-])cc2)cs1 was read as HT1080-NT tox 1%, DT40 TDP1 no CPT inconclusive, DT40 TDP1 CPT 10µM*, HT1080 IDH1KD tx 1%, ELG1 DNA repair 18µM* and IL1B secr inh 21.
`CCCS(=O)(=O)NC(=O)C1(C)CCN(C(=O)c2ccc(SC(F)(F)F)cc2)C1` (centres undefined) gave HT1080-NT tox 23%, DT40 TDP1 no CPT -3%, DT40 TDP1 CPT 1%, HT1080 IDH1KD tx 2% and IL1B secr inh 11.
For Cc1ccc(NC(=O)c2ccc(OC(F)(F)F)cc2)cc1S(=O)(=O)N(C)C the results were HT1080-NT tox -24%, DT40 TDP1 no CPT 26µM*, DT40 TDP1 CPT inconclusive, HT1080 IDH1KD tx -28%, ELG1 DNA repair inconclusive and IL1B secr inh 5.
For Cc1ccc2nc(-c3ccccc3N)[nH]c2c1 the results were HT1080-NT tox inconclusive, DT40 TDP1 no CPT inconclusive, DT40 TDP1 CPT -25%, HT1080 IDH1KD tx inconclusive, ELG1 DNA repair inconclusive and IL1B secr inh -30.
Screening CCOC(=O)C1=C(COC(=O)c2ccc(Br)c(S(=O)(=O)N3CCOCC3)c2)NC(=O)NC1C (centres undefined) returned HT1080-NT tox -7%, DT40 TDP1 no CPT 8%, DT40 TDP1 CPT inconclusive, HT1080 IDH1KD tx -7% and IL1B secr inh -18.
Screening CN(C1CCCCC1)S(=O)(=O)c1ccc2c(c1)c(=O)c(C(=O)N1CCN(c3ccccc3)CC1)cn2C returned DT40 TDP1 no CPT 0% and DT40 TDP1 CPT -11%.
Screening Cc1nc(N2CCN(C(=O)c3ccc(Cl)cc3)CC2)c(C#N)c2c1COC(C)(C)C2 returned HT1080-NT tox -9%, DT40 TDP1 no CPT inconclusive, DT40 TDP1 CPT 29µM*, HT1080 IDH1KD tx -16%, ELG1 DNA repair -10% and IL1B secr inh -15.
CCOc1cc(/C=C(\C#N)C(N)=O)ccc1OS(=O)(=O)c1ccccc1 was read as HT1080-NT tox 11%, DT40 TDP1 no CPT -16%, DT40 TDP1 CPT -6%, HT1080 IDH1KD tx 1%, ELG1 DNA repair inconclusive and IL1B secr inh 13.
For Nc1c(C(=O)Nc2cccc(F)c2)nnn1-c1ccc2c(c1)OCCO2 the results were HT1080-NT tox -27%, DT40 TDP1 no CPT -24%, DT40 TDP1 CPT -8%, HT1080 IDH1KD tx inconclusive, ELG1 DNA repair inconclusive and IL1B secr inh -9.
`COc1ccc(CCNC(=O)CCn2cccc2)cc1OC` gave HT1080-NT tox 17%, DT40 TDP1 no CPT -8%, DT40 TDP1 CPT 7%, HT1080 IDH1KD tx 5%, ELG1 DNA repair 16% and IL1B secr inh 9.
Screening CCOc1ccc(C2=NC(c3ccc(OC)cc3)=Nc3ccc(Cl)cc3N2)cc1 returned DT40 TDP1 no CPT 21µM* and DT40 TDP1 CPT inconclusive.
Screening C[C@H]1C(c2ccc(F)cc2)=NN(c2ccccc2)[C@@H]1CO returned HT1080-NT tox -5%, DT40 TDP1 no CPT -2%, DT40 TDP1 CPT 18µM*, HT1080 IDH1KD tx -2%, ELG1 DNA repair 5% and IL1B secr inh 0.
`COc1ccc(C(=O)c2ccc3oc(-c4ccc(OC)cc4)c(C#CCCO)c3c2)cc1` gave HT1080-NT tox 7%, DT40 TDP1 no CPT -12%, DT40 TDP1 CPT -21%, HT1080 IDH1KD tx 4% and IL1B secr inh 22.
C#CCOCCOCCOCCNc1nc(N2CCN(C(=O)CCCCCCCCCCNC(=O)Cn3cc(CCCCCN)nn3)CC2)nc(N2CCN(C(=O)CCCCCCCCCCNC(=O)[C@H](CO)n3cc(CCCCCN)nn3)CC2)n1 was read as HT1080-NT tox -17%, DT40 TDP1 no CPT inconclusive, DT40 TDP1 CPT inconclusive, HT1080 IDH1KD tx inconclusive, ELG1 DNA repair 1% and IL1B secr inh -71*.
Cc1csc2nc(O)c(C(=O)NCCC3=CCCCC3)c(=O)n12 was read as HT1080-NT tox 1%, DT40 TDP1 no CPT 7.3µM*, DT40 TDP1 CPT 15µM*, HT1080 IDH1KD tx 0%, ELG1 DNA repair 13% and IL1B secr inh 0.
Screening O=C(COc1cccc(NC(=O)c2ccco2)c1)c1ccc(F)cc1 returned HT1080-NT tox -8%, DT40 TDP1 no CPT 21µM*, DT40 TDP1 CPT inconclusive, HT1080 IDH1KD tx -9%, ELG1 DNA repair -2% and IL1B secr inh 0.
`Oc1ccc(Cl)cc1CN1CCOc2c(O)cc(-c3nc4ccccc4s3)cc2C1` gave DT40 TDP1 no CPT inconclusive and DT40 TDP1 CPT -14%[9.04 µM].

Bioassay records: PubChem, National Center for Advancing Translational Sciences (NCATS)
